From ChEMBL document CHEMBL4513216, “Probing the Open Global Health Chemical Diversity Library for Multistage-Active Starting Points for Next-Generation Antimalarials” (ACS Infect Dis, 2020) come the findings set out here.

Hit rate of the full screen: of about 69,000 compounds, about 8,600 (12%) showed an effect of 50% or more. The sample as a whole holds a higher share of strong results than the screen did.

The experiment has as its system Plasmodium berghei. Kind of experiment: Screen against P. berghei liver stage (PbLuc), transformed with Luciferase, at 10uM. In kind it is functional, HepG2. The note with it: tested at 10 uM.
With `CN(Cc1ccc(F)cc1)C(=O)CN1CCOC(Cn2cccn2)C1` (configuration not stated), the INHIBITION is given as -4.16%.

`CCNC(=O)[C@@H]1CCCN1[C@@H](C(=O)NC)C1CC1`: the INHIBITION worked out at 51.9%.

For the compound `O=C(COC[C@@]12CCC[C@@H]1CN(C1CCC1)C2)N1CCCC1`, the INHIBITION turned out to be 27.6%. For `CN(C)CCN1CCO[C@H]2CN(C(=O)c3ccsc3)C[C@H]21`, the INHIBITION was 6.67%. To `NC(=O)COc1cccc(CN2CCCC2c2ccc[nH]2)c1` (configuration not stated) belongs 62.6%; to `COCCCNC(=O)CN(C)C(C)c1nc(C)no1` (configuration not stated), 14.6%. The same measure for `CCc1cc(=O)[nH]c(-c2ccc(NC(C)COC)nc2)n1` (configuration not stated): -10.3%; for `CNC(=O)c1cc2c(nc1N(C)C)CCN(S(=O)(=O)N(C)C)CC2`: 44.8%; for `CC(C)(O)CN1CCN(C(=O)COCc2ccccc2Cl)CC1`: 23.1%. The same measure for `Cc1ncc(C)c(N2CCC(Cc3ccc(Cl)cc3)(C(=O)O)CC2)n1`: 12.7%. With `O=C(C1CCOC1)N1CC[C@@H](O)[C@@H]1Cc1ccccc1` (some centres not stated), the INHIBITION stood at 10.7%.

With `CCCc1cc(C(=O)N[C@@H]2CCC[C@@H](N3CCCC3)[C@@H]2O)no1`, the INHIBITION came out at 13.7%. The same measure for `O=C(c1cncs1)N1CCc2[nH]nc(Nc3ccccc3)c2C1`: 20.49%. Regarding `O=C(Cn1ncc2ccccc21)Nc1ccnn1CC1CCOC1` (configuration not stated), the INHIBITION is reported as 36.5%. To `O=S(=O)(c1ccccc1)N1CCC2(CCCN2Cc2ccc(Cl)cc2)C1` (configuration not stated) belongs 91.7%; to `CS(=O)(=O)c1ccc2c(c1)N(C(=O)Cc1cccc(F)c1)CCC2`, 30.9%. To `Cc1nc(CNCc2ccc(N3CCC(CO)CC3)nc2)cs1` belongs -11.6%. The same measure for `CCCc1noc(CN2CCC(C(=O)Nc3cnn(CC)c3)CC2)n1`: 22.3%. For `CCC(=O)N1CCC2(C=C(C(=O)N3CCCC3)c3ccccc32)CC1`, the INHIBITION is listed as 34.9%. To `CC(OCC1CC1)C(=O)Nc1nccn1Cc1ccccc1` (configuration not stated) belongs 44.7%. The same measure for `Cc1cnn(CCNCC(O)COc2ccc(Cl)cc2Cl)c1` (configuration not stated): 66.7%; for `CCOCC1CN(C(=O)c2cscn2)Cc2nnn(CC3CC3)c21` (configuration not stated): 13.6%; for `O=C(c1cc(C2CC2)n[nH]1)N1C[C@H]2CC[C@](O)(c3ccccc3F)[C@H]2C1`: -16.56%. The same measure for `Cc1cnc(N2CCOCC3(CCN(c4ccccn4)C3)C2)nc1` (configuration not stated): 34.4%; for `CN(C)c1ncc(CNC(=O)Nc2ccc(C(F)(F)F)cc2)n1C`: 78.6%. Take `CC(C)N(Cc1ccccn1)C(=O)CCOc1cccc(F)c1`: the INHIBITION was -1.32%. To `Cc1nn(C)c2nc(N(Cc3ccccn3)CC3CCCO3)sc12` (configuration not stated) belongs 3.17%; to `CN(C)CCn1c(=O)oc2ccc(NC(=O)CSc3ccccc3)cc21`, 24.3%; to `Clc1ccc(-n2cc(CNC3CCc4ncnn4C3)cn2)cc1` (configuration not stated), 51.3%.

For the compound `CN(c1ccc(Cl)c(C(=O)NCCCN2CCOCC2)c1)S(C)(=O)=O`, the INHIBITION is 63.3%.

`CCc1ccc(CN2CCN(CCOC)[C@@H]3CS(=O)(=O)C[C@@H]32)cc1`: the INHIBITION amounted to 39.4%.

Turning to `CN(C)C(=O)COC[C@@]12CCC[C@@H]1CN(C1CCC1)C2`, the INHIBITION stood at 12.7%. As to `O=C(CCCc1ccc(Cl)cc1)N1CCC(c2nnc[nH]2)CC1`, the INHIBITION came to 20.9%. Regarding `COCC1CN(C(=O)c2ccnnc2)Cc2ncnn2C1` (configuration not stated), the INHIBITION is -41.6%.

`O=C(Nc1cc2c(cc1Br)OCCO2)NC1CCS(=O)(=O)C1` (configuration not stated): the INHIBITION turned out to be 11.8%. To `Cc1nc(CNC2CCN(Cc3ccccc3)C2)sc1C` (configuration not stated) belongs 47.9%.

As to `O=C1CCCN1c1cccc(CNCc2nc(-c3ccco3)no2)c1`, the INHIBITION was -8%. To `COc1cc(N2CCOC(c3ccc(F)cc3)C2)ncn1` (configuration not stated) belongs 55.2%.

On to `Cc1ccc2cc(C3(O)CCN(C)CC3)ccc2n1`, for which the INHIBITION is given as -12.1%. With `Cc1ccc(CN2CCC3(CCC(C(=O)N(C)C)O3)CC2)o1` (configuration not stated), the INHIBITION is recorded as -7.28%. To `c1cc(CNCC2CNc3ccnn3C2)cc(OC2CCCCC2)n1` (configuration not stated) belongs 40.2%; to `Cn1ccc(C(=O)N2C[C@@H]3CCN(c4cccnc4)C[C@@H]3C2)n1`, 32.1%; to `CCc1ccc(C(=O)N2CCN(c3nc(C)cc(OC)n3)CC2)o1`, 19.2%.

Turning to `O=S(=O)(Cc1ccccc1)NCCc1nnc2n1CCC2`, the INHIBITION came out at 31.9%. The same measure for `c1ccc(CCN2CCCC2c2cccc(Nc3nccs3)n2)cc1` (configuration not stated): 69.2%; for `O=c1occ(CN2CCCCCC2)c(O)c1CN1CCOCC1`: -28.7%; for `c1cnc(N2CCN3C[C@H](Oc4cncnc4)C[C@H]3C2)nc1`: 34.5%. The same measure for `Cc1ccc(C(=O)N2CCCC(c3cc(C(F)(F)F)[nH]n3)C2)o1` (configuration not stated): 54.4%; for `CSC(C)C(=O)Nc1ccnn1-c1ccccc1C` (configuration not stated): -2.61%; for `O=C1NC2(CCCN(C(=O)CCn3cncn3)C2)Oc2ccccc21` (configuration not stated): -5.279%. For `O=S(=O)(NCCc1ccccc1F)N1CCOCC1`, the INHIBITION worked out at 53.8%. Turning to `CCN(C(=O)COc1nc(Cc2ccc(F)cc2)no1)C1CC1`, the INHIBITION is on record as -50.7%.
